The results in this text go back to ChEMBL document CHEMBL3988442, “University of Dundee, Small-Polar-MMV Screening Library” (2021).

Structures are written as SMILES.

The target of the test is AMP-activated protein kinase, AMPK (Homo sapiens) (UniProt P54646+O43741+P54619+Q9UGJ0+Q9Y478+Q13131+Q9UGI9). The experiment in a line: AMP-dependent Kinase enzyme assay. An in vitro enzyme assay that detects ADP turnover that is directly proportional to AMPK activity. This uses naive AMPK that is activated during the assay with MK-8722. The test is classed as functional. Also on record: scale not given: direction of the effect not stated beside the values. The note with it: 30 µM.
In the case of `CCN(CC)CCNCc1cc(O)c2cc(C)ccc2n1`, the Percent Effect amounted to 0.484%. Next, `CNc1ccc(C2CN(c3cc(C)ncn3)CCO2)nc1` (centres undefined): 10.8%; `CC(C)(CN1CCC2(CCCNC2)C1)N1CCOCC1` (centres undefined): -0.439%; `CC(C)Oc1cccc(F)c1C(C(=O)O)N1CCCN(C)CC1` (centres undefined): 3.49%. Next, `CCc1cc(NCCCNS(C)(=O)=O)nc(-c2ccncc2)n1`: -3.23%; `CC(C)OCCS(=O)(=O)N1CCN(Cc2ccco2)CC1`: -2.52%. Then `COCc1ncc(CN2CCC3(CCNC(=O)CC3)CC2)cn1`, with 0.0611%; and `NC(=O)C1(Cc2ccccc2-c2cncnc2)CCCNC1` (centres undefined), with 3.1%; and `CN(C)S(=O)(=O)N1CCOC(c2cccc(-c3cncnc3)n2)C1` (centres undefined), with 9.99%. On to `CN(C)CCN(Cc1ccc(F)cc1)C(=O)c1ccn(C)c(=O)c1`, for which the Percent Effect turned out to be 9.83%. Then `Cc1cnn(C2CCCN(C(=O)c3cc(-c4ccccc4C)n[nH]3)C2)c1` (centres undefined), with 1.68%; and `O=C(c1cc(C2CC2)n[nH]1)N1C[C@H]2CC[C@](O)(c3ccccc3F)[C@H]2C1`, with 16%. Then `COCCC(=O)N1CCCC(CCC(=O)Nc2ccc(Cl)cc2)C1` (centres undefined), with 5.38%; and `CC(=O)Nc1ccc(CNC(=O)CNCc2snnc2C)cc1`, with -1.84%. Then `Cn1cc(CCCN2CCCC(c3cc(C(F)(F)F)[nH]n3)C2)cn1` (centres undefined), with -0.434%; and `COc1cccc(-c2n[nH]cc2-c2nc(CC3CCN(C)CC3)no2)c1`, with -6.69%. Consider `CCCOc1ccccc1CCCNc1ncnc2oc(C)nc12`, for which the Percent Effect is 2.11%. Then `CN(CCc1ccccn1)C(=O)c1cccs1`, with 6.23%; and `CN(Cc1nc(C2CC2)no1)C1CCS(=O)(=O)C1` (centres undefined), with 2.02%; and `Cc1ccc2nc(CNCCCOc3ccccc3)cc(O)c2c1`, with 2.49%. Next, `CC(CN1CCOC1=O)NC(=O)c1cccc(Cl)c1Cl` (centres undefined): 10%; `O=C(CC1CCCC1)NCCNCc1cccc2c1OCCO2`: -3.45%; `CCC(C)(CC(=O)OC)NCc1nc(C)no1` (centres undefined): -1.72%. On to `Cc1ccc(CCc2nc(C3CCOC3)no2)o1` (centres undefined), for which the Percent Effect is 10.1%. Then `O=C(c1cc(-c2ccccc2)nc2onc(C3CC3)c12)N1CC[C@H](O)C1`, with 4.85%. Next, `Cc1ccc(-c2nc(C(=O)N(C)CC(=O)N3CCCC3)cs2)c(C)c1`: 1.55%; `CC(C)n1ccc(C(=O)OCC2CC(=O)N(Cc3ccccc3)C2)n1` (centres undefined): 7.89%. Next, `CCN(CC)c1ncccc1CNCc1ccc(Cl)s1`: -3.79%; `Cc1cc(N(C)CC2COc3ccccc3O2)nc(N)n1` (centres undefined): 2.34%. Consider `COCCN(CCOC)C(=O)c1cnn(C)c1-n1c(C)ccc1C`, for which the Percent Effect was -1.28%. Turning to `CC(C)(C)c1noc(CCCC(=O)N2CCNC(=O)CC2)n1`, the Percent Effect was -2.76%.

For `CCS(=O)(=O)NCC(=O)NC1(C)CCc2ccccc2C1` (centres undefined), the Percent Effect was -3.96%.

On to `CN(Cc1cc(Cl)c2c(c1)OCO2)Cc1cscn1`, for which the Percent Effect was -12.9%. As to `CCC[C@H]1CN(S(=O)(=O)N(C)Cc2ccccc2)C[C@@H]1N`, the Percent Effect is -0.364%. Consider `CC(O)CN1CCN(C(=O)CCOc2ccccc2F)CC1` (centres undefined), for which the Percent Effect is -1.3%. Next, `Cc1ccnc(NC(=O)c2ccc(C)o2)c1`: 9.16%.

For the compound `CN(Cc1cc[nH]n1)C(=O)c1ccc2c(c1)nc(N1CC[C@H](O)C1)n2C`, the Percent Effect is 19.9%. Next, `CCOC(=O)CC1CCCCN1C(=O)c1cccc2ccnn12` (centres undefined): -6.64%; `COc1ccc2c(c1)OCC(Cc1cc(C(=O)N3CCCC3)ccn1)C2` (centres undefined): 0.531%.
